# Assay outcomes deposited in PubChem by several laboratories.
# Only a selection was taken, and hits are over-represented in it overall.
# GIRK2 activator = activators of NPY4-receptor-primed GIRK2 channels, summary, cell-based, HEK293, thallium flux; G protein-activated inward rectifier potassium channel 2 (Homo sapiens), P48051; HEK293 GIRK2/NPY4 cells, thallium flux fluorescence; activation (% efficacy), % for hits at 37.5 µM; 34,000 tested, under 10 active;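 active = primary screen hit, no activity in plain HEK293 cells, and in GIRK2-only cells above 5% efficacy rising with concentration; inactive = the rest, including fluorescent compounds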;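 note: efficacy is normalized control-subtracted fluorescence 15 s after thallium addition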
# AMPAR-TARP mod = modulators of GluA2-stargazin AMPA receptor complexes, primary screen, cell-based, membrane potential dye | calls only at 30 µM | Voltage-dependent calcium channel gamma-2 subunit (Mus musculus) + Glutamate receptor 2 … | HEK293 GluA2+stargazin, membrane potential dye (FDSS), glutamate EC50; hits were called plate by plate, in both directions | 40,000 tested, 3.5% active | AID 1259245, 2017;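 active = any of four per-well response measures lying three or more SD from its plate-wide compound average, in either direction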
# * = called active by the depositor; i = inactive; . = no result shown; + = active, no number; ! = a repeat was not active.
SMILES,GIRK2 activator,AMPAR-TARP mod
CC(C)CCN1C(=O)C(C)(C)COc2ccc(NC(=O)COc3ccc(Cl)cc3)cc21,.,i
COc1ccc(C(=O)C2C(=O)N(c3ccccc3)N=C2C)cc1OC (stereo not given),i,i
Cc1cccc(Nc2ccc(N3CCN(C(=O)C4CCC(=O)N4)CC3)nn2)n1 (stereo not given),i,+
CCCCN1CC(c2nc3ccccc3n2CCOc2cccc(OC)c2)CC1=O (stereo not given),.,i
O=c1nc(SCc2cccc(Cl)c2)c2c(n1CC1CCCO1)CCCC2 (stereo not given),i,+
COc1ccc(C(=O)Nc2nnc(-c3cccs3)o2)cc1OC,.,+
CCOc1cccc2sc(N3CCN(C(=O)CCCS(=O)(=O)c4ccc(C)cc4)CC3)nc12,i,i
C=CCN1CC(c2nc3ccccc3n2Cc2c(C)c(C)cc(C)c2C)CC1=O (stereo not given),.,+
CS(=O)(=O)c1ccc(CC(=O)Nc2nnc(-c3ccc4c(c3)CCCC4)o2)cc1,.,i
Cc1nc(C)c(C(=O)N2CCN(c3ccc(N(C)C)nn3)CC2)s1,i,+
CCOc1cc(/C=C/c2ccc3cccc(O)c3n2)cc(Br)c1O,.,i
Cc1nc(NCCNC(=O)c2ncccn2)cc(-n2cccn2)n1,i,i
CCOc1cc(C2NC(=O)NC(C)=C2C(=O)OC)ccc1OCc1ccccc1 (stereo not given),.,i
COC(=O)C1CCN(C(=O)c2cc3c(=O)n(C)c(=O)n(C)c3s2)CC1,i,i
Cn1c(=O)c2c(ncn2CC(=O)NCc2ccccc2)n(C)c1=O,.,+
C#CCn1c(C2CC(=O)N(C(C)(C)C)C2)nc2ccccc21 (stereo not given),.,i
O=C(Cn1cnc(-c2cccs2)cc1=O)NCC(F)(F)F,i,+
COc1ccc(NC(=O)C(=O)c2cn(CC(=O)N3CCOCC3)c3ccccc23)cc1,.,i
CCc1ccccc1NC(=O)N1CCN(c2ccc3nnc(-c4ccco4)n3n2)CC1,i,+
O=C(Nc1onc2c1CSC2)c1cnc2ccccc2n1,i,i
COCC(=O)N1CCN(c2ncnc3c2nnn3-c2cccc(OC)c2)CC1,.,i
CN(C)c1ccc(-c2noc(-c3cc4ccc(O)cc4oc3=O)n2)cc1,i,+
CCCc1c(C(=O)NC2CCCCC2)nnn1-c1ccccc1,i,+
COc1ccc(-c2csc3ncn(Cc4ccccc4F)c(=O)c23)cc1OC,.,i
O=C(c1cc(-c2ccccc2)n[nH]1)N1CCN(Cc2nc(-c3ccccc3)cs2)CC1,i,i
SMILES,GIRK2 activator,AMPAR-TARP mod
COc1ccc(NC(=O)CC2SC(=O)N(CC(=O)c3ccccc3)C2=O)cc1 (stereo not given),i,i
CCN(C(=S)NC(=O)c1ccc(Br)o1)c1ccccc1,.,i
CCOCCn1c(=O)c2c(nc3n2CC(C)CN3c2ccc(Br)cc2)n(C)c1=O (stereo not given),.,i
CCCCN1CC(c2nc3ccccc3n2CCOc2ccccc2OC)CC1=O (stereo not given),.,+
Cc1cc(C(=O)Nc2ccc3c(c2)OCC(C)(C)C(=O)N3C)c(C)o1,i,i
CC(C(=O)Nc1ccc(Cl)c(Cl)c1)N1C(=O)C2CC=C(Cl)CC2C1=O (stereo not given),.,+
CCC(=O)Nc1ccc(S(=O)(=O)NCC(c2cccn2C)N2CCOCC2)c(C)c1 (stereo not given),i,i
CSc1ccccc1C(=O)NCC(C)(O)c1ccc2c(c1)OCO2 (stereo not given),i,i
COc1ccc(OC)c(-c2ccc(=O)n(Cc3ccc([N+](=O)[O-])cc3)n2)c1,i,+
COc1ccc(-c2nnc3ccc(OCCNC(=O)c4ccco4)nn23)cc1,i,+
O=C(CSc1nc(-c2ccccc2)nc2c1CCCC2)N1CCOCC1,.,+
O=C(NNC(=O)c1cc2ccccc2oc1=O)c1ccc(=O)n(Cc2ccccc2)c1,i,+
CC1CN(C(=O)CSc2ccnc3c2c(=O)n(C)c(=O)n3C)CC(C)O1 (stereo not given),i,+
CCOC(=O)N1CCc2c(sc(NC(=O)c3cccc(Cl)c3)c2-c2nc3ccccc3s2)C1,.,i
CC1(C)CC(=O)C2=C(C1)NC1=C(C(=O)c3ccccc31)C2c1cccnc1 (stereo not given),.,i
COc1cc2cc(CNc3ccccc3)c(=O)n(CC(=O)Nc3ccc(C)c(Cl)c3)c2cc1OC,.,i
COc1cccc(-c2nnc3ccc(OCCNC(=O)Nc4cccc(C)c4)nn23)c1,i,i
COc1ccc(SCCC(=O)Nc2nc3ccc4nc(C)sc4c3s2)cc1,i,i
Cc1ccccc1N1CC(C)Cn2c1nc1c2c(=O)n(CC(=O)O)c(=O)n1C (stereo not given),.,i
CC1=NN(c2ccccc2)C(=O)C1C(=O)c1ccc(C)c(C)c1 (stereo not given),i,+
O=C(Cn1nc(-c2ccco2)c2sc(N3CCOCC3)nc2c1=O)NCc1ccc2c(c1)OCO2,i,i
O=C(CSc1ccc(-c2ccccc2)nn1)Nc1ccc(F)c([N+](=O)[O-])c1,.,i
CC(C)Sc1ccc(CC(=O)NCC2CCN(C(=O)Nc3ccc(F)cc3)CC2)cc1,i,i
N#C/C(=C\c1cccs1)c1nc2ccccc2s1,.,+
O=C(N1CCC(Cn2cccn2)CC1)C1(c2cccs2)CCCC1,i,i
SMILES,GIRK2 activator,AMPAR-TARP mod
NC(=O)C1Cc2ccccc2N1C(=O)c1cc2ccccc2o1 (stereo not given),i,i
COCCn1c(=NC(=O)c2ccno2)sc2cc(F)cc(F)c21,i,+
O=C(Nc1ccc(CC(=O)N2CCC(O)CC2)cc1)c1cc(-c2ccco2)on1,i,.
Cc1ccc(S(=O)(=O)CCCC(=O)N(CCN(C)C)c2nc3c(C)cccc3s2)cc1,i,i
C#CCSc1ccnc2c1c(=O)n(C)c(=O)n2C,.,i
CC(=O)Nc1cccc(NC(=O)CCCn2nc(-c3ccco3)ccc2=O)c1,i,.
O=C(CS(=O)(=O)c1ccc(Cl)s1)Nc1nc2ccccc2s1,i,i
CCc1ccc(Oc2cc(N3CCC(C(=O)NCc4cccc(Cl)c4)CC3)ncn2)cc1,i,i
CC(C)n1c(=O)c2nscc2n(CC(=O)Nc2ccc(Br)cc2)c1=O,i,+
COC(=O)c1c(NCc2ccc(OC)c(OC)c2)c2cccc(Cl)c2[nH]c1=O,.,i
COc1ccc(-c2ccc(OCCNC(=O)c3cc4cc(Br)ccc4oc3=O)nn2)cc1,i,i
O=C(CCc1ccccc1)Nc1ccc2c(c1)CN(S(=O)(=O)c1ccccc1)CC2,i,i
Cc1cccc2sc(N(CCN3CCOCC3)C(=O)c3ccc([N+](=O)[O-])s3)nc12,i,i
C=CCNC(=O)Nc1nc(C(=O)OCC)cs1,i,i
CCOc1ccccc1C(=O)NCC1CCN(c2ncccn2)CC1,i,+
CN(C)c1ccc(C(CN)N2CCc3ccccc32)cc1 (stereo not given),.,i
Cc1oc2cc(OCC(=O)OCc3ccccc3)ccc2c(=O)c1-c1ccccc1,.,+
O=C(Nc1ccc2c(c1)N(C(=O)c1ccco1)CC2)c1ccc(F)cc1Cl,i,i
COc1ccc(Cn2c(C)nc3c(c(=O)c4ccccc4n3C)c2=O)cc1,.,+
